Results taken from PubChem BioAssay (NCATS).
“And” between values parts separate entries of the source, which are not always exact repeats. Equal entries are not always repeated. Inconclusive results are not listed. The source made the active and inactive calls. Unless noted, the call rests on the fitted dose curve; in most records, active means well fitted curve in the direction sought with a large enough effect; inconclusive means small, poorly fitted or top-dose-only effect, or another doubt; inactive means no such curve, though single readings can be large; an effect the other way counts as inactive or inconclusive. Bridge positions count the residues as written; N and C are the ends. Square brackets hold non-standard residues; d marks the D form. Peptide text beside a SMILES is read from it. * marks the point of attachment. Octanoyl(6-Me) = CCC(C)CCCCC(=O)*; Dab = NCC[CH](N)C(=O)O

What was measured:
[1] = S16 Schwann cell PMP22 intronic element firefly luciferase assay (AID 624032); further: nearly all actives have a fitted effect of over 30% in size; further: potency means the concentration at half of the fitted maximal effect
How it was run: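 Rat S16 Schwann cells stably carrying firefly luciferase driven by a PMP22 intronic element, in 10% FBS, treated 24 h at 37 C. ONE-Glo luminescence normalized to PTC124 control and DMSO (0%); curves classed by r2, magnitude and activity.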

[2] = test system: 3D7; assay: qHTS profiling for inhibitors of Plasmodium falciparum proliferation (AID 504749); further: nearly all actives have a fitted effect of over 60% in size; further: potency means the concentration at half of the fitted maximal effect; conditions: P. falciparum in erythrocytes, SYBR Green DNA, 72 h; series mostly up to 28.7 µM
How it was run: (§1)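 P. falciparum-infected erythrocytes (0.3% parasitemia, 2.5% hematocrit) incubated with compound 72 h at 37 C, 5% CO2. Parasite DNA detected by SYBR Green after lysis, overnight at room temperature; normalised to 0.29 uM artemisinin and DMSO.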

[3] = test system: CP185; assay: as above; conditions: P. falciparum in erythrocytes, SYBR Green DNA, 72 h; series mostly up to 28.7 µM
How it was run: as §1

[4] = test system: CP217; assay: as above; conditions: P. falciparum in erythrocytes, SYBR Green DNA, 72 h; series mostly up to 28.7 µM
How it was run: as §1

[5] = test system: CP252; assay: as above; conditions: P. falciparum in erythrocytes, SYBR Green DNA, 72 h; series mostly up to 28.7 µM
How it was run: as §1

[6] = test system: ECU; assay: as above; conditions: P. falciparum in erythrocytes, SYBR Green DNA, 72 h; series mostly up to 28.7 µM
How it was run: as §1

[7] = test system: FAB9; assay: as above; conditions: P. falciparum in erythrocytes, SYBR Green DNA, 72 h; series mostly up to 28.7 µM
How it was run: as §1

[8] = test system: HB3; assay: as above; conditions: P. falciparum in erythrocytes, SYBR Green DNA, 72 h; series mostly up to 28.7 µM
How it was run: as §1

[9] = test system: ICS; assay: as above; conditions: P. falciparum in erythrocytes, SYBR Green DNA, 72 h; series mostly up to 28.7 µM
How it was run: as §1

[10] = test system: JCK; assay: as above; conditions: P. falciparum in erythrocytes, SYBR Green DNA, 72 h; series mostly up to 28.7 µM
How it was run: as §1

[11] = test system: N140; assay: as above; conditions: P. falciparum in erythrocytes, SYBR Green DNA, 72 h; series mostly up to 28.7 µM
How it was run: as §1

[12] = test system: P94_40; assay: as above; conditions: P. falciparum in erythrocytes, SYBR Green DNA, 72 h; series mostly up to 28.7 µM
How it was run: as §1

[13] = test system: PAD; assay: as above; conditions: P. falciparum in erythrocytes, SYBR Green DNA, 72 h; series mostly up to 28.7 µM
How it was run: as §1

[14] = test system: PC49; assay: as above; conditions: P. falciparum in erythrocytes, SYBR Green DNA, 72 h; series mostly up to 28.7 µM
How it was run: as §1

[15] = test system: TAB109; assay: as above; conditions: P. falciparum in erythrocytes, SYBR Green DNA, 72 h; series mostly up to 28.7 µM
How it was run: as §1

[16] = test system: TAB113; assay: as above; conditions: P. falciparum in erythrocytes, SYBR Green DNA, 72 h; series mostly up to 28.7 µM
How it was run: as §1

[17] = test system: TAB165; assay: as above; conditions: P. falciparum in erythrocytes, SYBR Green DNA, 72 h; series mostly up to 28.7 µM
How it was run: as §1

[18] = Cell Viability - LYMP1-002 - Assay at 40 hr (AID 994); further: nearly all actives have a fitted effect of over 60% in size; further: potency means the concentration at half of the fitted maximal effect
How it was run: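 Luminescent ATP signal served as the viability readout, with decreases taken as toxicity. Cells were treated with compounds across a concentration range for 40 hours at 37 C, and AC50 values came from standard Hill modeling.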

[19] = molecular target: Bile acid receptor (Homo sapiens) (UniProt Q96RI1); assay: qHTS assay for small molecule antagonists of farnesoid X receptor signaling (AID 588526; calls by dose curve)
Bile acid receptor (Homo sapiens), sequence (Q96RI1 whole entry, looked up): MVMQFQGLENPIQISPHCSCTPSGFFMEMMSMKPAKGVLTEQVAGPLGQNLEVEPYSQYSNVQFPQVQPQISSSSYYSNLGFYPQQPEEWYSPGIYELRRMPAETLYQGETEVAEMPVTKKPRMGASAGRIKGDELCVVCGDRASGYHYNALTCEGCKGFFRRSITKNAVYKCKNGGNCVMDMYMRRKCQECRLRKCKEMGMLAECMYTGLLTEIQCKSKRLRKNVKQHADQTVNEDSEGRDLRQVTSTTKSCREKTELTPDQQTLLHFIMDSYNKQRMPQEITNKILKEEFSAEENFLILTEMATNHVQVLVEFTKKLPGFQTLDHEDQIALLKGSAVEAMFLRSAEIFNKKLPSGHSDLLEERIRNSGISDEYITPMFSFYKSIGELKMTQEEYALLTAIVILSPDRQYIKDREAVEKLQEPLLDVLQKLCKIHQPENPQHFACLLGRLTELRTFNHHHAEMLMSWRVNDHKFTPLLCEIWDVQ
How it was run: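 Antagonist mode: titrated compounds tested against chenodeoxycholic acid stimulation (normalized to 50 uM CDCA and DMSO) in GeneBLAzer HEK293T cells for 16 h. Beta-lactamase read by CCF4 fluorescence; IC50 from Hill fits.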

[20] = Cell Viability - LYMP2-025 (AID 976);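 further: cells exposed to compound for 24 h at 37 °C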
How it was run: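 Seed 2500 LYMP2-025 cells/well; 5 hr at 37 C; add compound; 24 hr at 37 C; add CellTiter-Glo; 30 min RT; read luminescence. AC50 from Hill-modelled concentration-response.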

Measured: Potency

CC1CCC(C(C)C)C(OC(=O)c2ccccc2O)C1 (centres undefined)
inactive: [1] | [2] | [3] | [4] | [5] | [6] | [7] | [8] | [9] | [10] | [11] | [12] | [13] | [14] | [15] | [16] | [17]

CCC(=O)O[C@@H](OP(=O)(CCCCc1ccccc1)CC(=O)N1C[C@H](C2CCCCC2)C[C@H]1C(=O)O)C(C)C (some centres undefined)
inactive: [1] | [2] | [3] | [4] | [5] | [6] | [7] | [8] | [9] | [10] | [11] | [12] | [13] | [14] | [15] | [16] | [17]

CC(=O)O[C@@]12CO[C@@H]1C[C@H](O)[C@@]1(C)C(=O)[C@H](O)C3=C(C)[C@@H](OC(=O)C(O)[C@@H](NC(=O)OC(C)(C)C)c4ccccc4)C[C@@](O)([C@@H](OC(=O)c4ccccc4)[C@H]21)C3(C)C (some centres undefined)
active: [2] 25.1 nM | [3] 25.1 nM | [4] 44.7 nM | [5] 17.8 nM | [6] 63.1 nM | [8] 79.4 nM | [9] 112 nM | [11] 89.1 nM | [12] 35.5 nM | [13] 126 nM | [15] 31.6 nM | [16] 31.6 nM | [17] 141 nM
inactive: [10]

c1ccc2scnc2c1
inactive: [18]

O=S(=O)(O)c1ccccc1
inactive: [19]

CCC(C)CCCCC(=O)NC(CCN)C(=O)NC(C(=O)NC(CCN)C(=O)NC1CCNC(=O)C(C(C)O)NC(=O)C(CCN)NC(=O)C(CCN)NC(=O)C(CC(C)C)NC(=O)C(Cc2ccccc2)NC(=O)C(CCN)NC1=O)C(C)O (centres undefined) ({Octanoyl(6-Me)}-[Dab]T[Dab][Dab][Dab]FL[Dab][Dab]T; lactam 4-C; configuration not given here)
inactive: [1] | [2] | [3] | [5] | [6] | [7] | [8] | [9] | [10] | [11] | [12] | [14] | [15]

CO/N=C(/C(=O)N[C@@H]1C(=O)N2C(C(=O)O)=CCS[C@H]12)c1csc(N)n1
inactive: [1] | [2] | [3] | [4] | [5] | [6] | [7] | [8] | [9] | [10] | [11] | [12] | [13] | [14] | [15] | [16] | [17]

O[C@@H]([C@H](O)[C@@H](O)CBr)[C@@H](O)CBr
inactive: [18]

Cc1cc(CC(C)CC(C)(C)C)n(O)c(=O)c1 (centres undefined)
active: [1] 16100 nM | [2] 2000 nM | [3] 1120 nM | [4] 2820 nM | [5] 2820 nM | [6] 2820 nM | [8] 8910 nM | [9] 2510 nM | [10] 11200 nM | [11] 1000 nM | [12] 2820 nM | [13] 2820 nM | [15] 2240 nM | [16] 2820 nM | [17] 1780 nM

CC1(C)S[C@@H]2[C@H](NC(=O)COc3ccccc3)C(=O)N2[C@H]1C(=O)O
inactive: [1] | [2] | [3] | [4] | [5] | [6] | [7] | [8] | [9] | [10] | [11] | [12] | [13] | [14] | [15] | [16] | [17]

CC(C)(CO)C(O)C(=O)NCCCC(=O)O (centres undefined)
active: [17] 39.8 nM
inactive: [1] | [7] | [8] | [13] | [14] | [16]

O=C(O)c1ccccc1C(c1ccc(O)cc1)c1ccc(O)cc1
inactive: [20]

O=NCc1ccc([N+](=O)[O-])o1
active: [1] 12800 nM
inactive: [4] | [7] | [10] | [14]

CCO[Si](CCCN)(OCC)OCC
inactive: [19]

COC(=O)c1ccc(C)cc1
inactive: [20] | [18] | [19]

CC1=CC(C)(C)Nc2ccccc21
inactive: [20]

CCCCOCCO
inactive: [19]

COC(=O)c1ccc(C=O)cc1
inactive: [20] | [18] | [19]

C/C=C\c1ccc(OC)cc1
inactive: [20] | [18] | [19] | [1] | [2] | [3] | [4] | [5] | [6] | [7] | [8] | [9] | [10] | [11] | [12] | [13] | [14] | [15] | [16] | [17]

CCN1/C(=C/C=C/C=C/c2sc3ccccc3[n+]2CC)Sc2ccccc21
active: [2] 2000 nM | [3] 3980 nM | [4] 4470 nM | [5] 3980 nM | [6] 4470 nM | [7] 3160 nM | [8] 2240 nM | [9] 1000 nM | [10] 11200 nM | [11] 5620 nM | [12] 3980 nM | [13] 5010 nM | [14] 5620 nM | [15] 3980 nM | [16] 5010 nM | [17] 3980 nM

COC(=O)CCCCC(=O)OC
inactive: [18] | [19]

Cc1ccccc1C
inactive: [20]

CN(C)CCCCCCN(C)C
inactive: [20] | [19] | [2] | [3] | [4] | [5] | [6] | [7] | [8] | [9] | [10] | [11] | [12] | [13] | [14] | [15] | [16] | [17]

COc1ccc2nc(N)sc2c1
inactive: [20]

CCCCCCCCCCCCCCC1CO1 (centres undefined)
inactive: [18]

C=CC(=O)OCCOCCOCCOCCOC(=O)C=C
active: [18] 20 µM and 25.1 µM

Cc1ccc([N+](=O)[O-])c(C)c1
inactive: [19]

Cc1cccc([N+](=O)[O-])c1C
inactive: [20] | [18]

C1OCOCO1
inactive: [20] | [19] | [1] | [2] | [3] | [4] | [5] | [6] | [7] | [8] | [9] | [10] | [11] | [12] | [13] | [14] | [15] | [16] | [17]

Cc1c(N=C=O)cccc1N=C=O
inactive: [20]

CCCCC(CC)CN (centres undefined)
inactive: [20]

CCC(C)c1ccccc1O (centres undefined)
inactive: [18]

O=C1c2ccccc2C(=O)C1c1ccc2ccccc2n1
inactive: [18]

CN1CC[C@H](CN2c3ccccc3Sc3ccccc32)C1
active: [1] 32200 nM | [4] 11200 nM | [5] 11200 nM | [6] 11200 nM | [9] 2000 nM | [11] 11200 nM | [12] 8910 nM | [13] 8910 nM | [15] 11200 nM | [17] 12600 nM

c1ccc2c(c1)c1cccc3ccc4cccc2c4c31
inactive: [18] | [19]

O=C(O)CC(C(=O)O)C(CC(=O)O)C(=O)O (centres undefined)
inactive: [19]
